Bioassay records from PubChem BioAssay.
FXN GAA850 act – increases GAA850 frataxin promoter reporter activity. HEK293 lucGAA850 FXN promoter luciferase reporter, 24 h; percent of 10 µM SAHA response. activation, % at 6 µM. 360,000 compounds, 0.56% hits. AID 540364;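 active = activation above the average of all compounds screened plus 3 SD, cutoff fixed separately per campaign, cut at about 7.5% in these data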;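 also: 0% = DMSO wells and 100% = 10 µM SAHA wells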
hcDAF-12 act – activates DAF-12 receptor from parasite H. contortus. activation, % at 6.8 µM. 370,000 compounds, 1.4% hits. HEK293 hcDAF-12 lit1-tk-luc reporter, luminescence; 0% DMSO, 100% Δ7-dafachronic acid;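 active = activation above the mean of all tested compounds plus 3 SD, cut at about 5.5% in these data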;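 also: 100% = response to 3 µM Δ7-dafachronic acid high control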
hgDAF12 agonist – activates the H. glycines DAF-12 receptor ligand-binding domain. 370,000 compounds, 1.8% hits. activation, % at 6.8 µM. HEK293 GAL4-hgDAF12 UAS-luciferase reporter, agonist luminescence; normalized to butyrate control;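 active = activation above a cutoff set at the mean of all screened compounds plus 3 SD, cut at about 10% in these data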;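 also: 0% = DMSO wells and 100% = sodium butyrate wells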
ssDAF-12 act – activates DAF-12 receptor from parasite S. stercoralis | HEK293 ssDAF-12/GRIP1 lit1-tk-luc reporter, luminescence; % of 3 µM dafachronic acid response | activation, % at 6.8 µM | 370,000 compounds, 1% hits;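 active = activation above the mean over all tested compounds plus 3 SD, cut at about 0.9% in these data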;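 also: 0% = DMSO-only wells and 100% = 3 µM delta7-dafachronic acid wells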
DAX1 inh-1 – NR0B1 (DAX1) inhibition; inhibition, % at 6.75 µM; HEK293 Gal4-DAX1 luciferase reporter, luminescence; 340,000 compounds, 0.99% hits;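 active = inhibition above the mean over all tested compounds plus 3 SD, cut at about 4.2% in these data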;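 also: 0% = DAX1-transfected cells with DMSO and 100% = empty-vector control cells with DMSO; inhibition shows as a rise in luminescence from relieved DAX1 repression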
Target sequence (P51843 207-470 limits assumed): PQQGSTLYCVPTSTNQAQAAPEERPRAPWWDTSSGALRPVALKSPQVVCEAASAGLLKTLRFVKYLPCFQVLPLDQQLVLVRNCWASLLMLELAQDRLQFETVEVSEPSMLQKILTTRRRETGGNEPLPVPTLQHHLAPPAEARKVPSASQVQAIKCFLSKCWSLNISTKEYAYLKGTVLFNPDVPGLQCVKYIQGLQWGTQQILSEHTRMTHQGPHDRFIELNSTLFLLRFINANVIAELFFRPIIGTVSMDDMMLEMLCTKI
DAX1 inh-2 – DAX1 (NR0B1) inhibition, primary screen; HEK293T StAR-luciferase reporter, SF-1/DAX-1 repression relief; inhibition, % at 6.8 µM; 370,000 compounds, 1.1% hits;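 active = inhibition above the mean over all tested compounds plus 3 SD, cut at about 3.6% in these data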;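 also: 0% = DAX-1 cells with DMSO and 100% = cells lacking DAX-1 with DMSO; higher inhibition means more luminescence from relief of DAX-1 repression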
GAA30 FXN cntr – GAA30 FXN promoter activation counter-screen; shares compounds with FXN GAA850 act; HEK293 lucGAA30 FXN promoter luciferase, 24 h; DMSO = 0%, 5 µM ipriflavone = 100%; activation, % at 6 µM; 1,900 compounds, 66% hits; AID 588350;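 active = mean activation above the mean of solvent-only control wells plus 3 SD, cut at about 22% in these data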;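 also: counterscreen of GAA850 promoter hits where activity marks nonselective or luminescence artifacts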
FXN GAA850 conf – confirmation of GAA850 frataxin (FXN) promoter activators. activation, % at 6 µM. shares compounds with FXN GAA850 act. 1,900 compounds, 86% hits. HEK293 lucGAA850 FXN promoter luciferase reporter, 24 h; 100% = activation by SAHA. AID 588351;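 active = mean activation above a set limit taken from the primary screen, cut at about 8% in these data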;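 also: 0% = DMSO wells and 100% = 10 µM SAHA wells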
The depositor's hits bear a star; x = not tested or not shown. This is a sample that favours compounds with a hit; in the whole collection about 4.5% have one here.

SMILES	FXN GAA850 act	hcDAF-12 act	hgDAF12 agonist	ssDAF-12 act	DAX1 inh-1	DAX1 inh-2	GAA30 FXN cntr	FXN GAA850 conf
O=C(C=C=Nc1ccccc1)C(=O)N=C=Cc1ccccc1	8.7*	-1	-1	-2	-1	0	27*	29*
CC(=O)N1CN(S(=O)(=O)c2ccc(C)cc2)CC1C (stereo unspecified)	12*	2	-2	-1	0	-1	12	4
Cn1c(=S)c2[nH]c(SCC3CCCO3)nc2n(C)c1=O (stereo unspecified)	2	-2	-1	-1	-1	0	x	x
COC(=O)[C@]12CCCCC=C1N(Cc1ccc(OC)cc1)C(=O)[C@@H]2CC(=O)NCc1ccc(OC)c(OC)c1	x	-4	-1	0	x	-1	x	x
COc1ccccc1N1CCN(C(=O)CCC(=O)O)CC1	-1	-2	1	-1	5.5*	1	x	x
CCS(=O)(=O)N1Cc2ccccc2CC1C(=O)Nc1nc(C)cs1 (stereo unspecified)	7.9*	2	4	-1	1	1	79*	33*
CCCCNC(=O)N(O)C1N(/N=C/c2ccccc2F)C(=S)SC1(C)C (stereo unspecified)	8.4*	0	-2	-1	-1	0	26*	7
C(=N\Nc1ncnc2nc[nH]c12)/c1cccs1	12*	0	3	0	5.7*	1	88*	43*
COc1ccc(/C=N/NC(=O)c2cccnc2)cc1CN1CCCc2ccccc21	0	-1	-1	-1	0	0	x	x
CCC(=O)Nc1ccc(C(=O)Cn2ncc(Cl)c(Cl)c2=O)cc1	8.7*	1	0	-1	4	-1	22*	11*
CCCC(C)Sc1nc2c([nH]1)c(=S)n(C)c(=O)n2C (stereo unspecified)	10*	4	-3	-1	-2	-1	15	18*
Brc1ccc(-c2nc3c4ccccc4ccn3c2Cc2ccccc2)cc1	-2	4	1	0	2	-1	x	x
COc1cccc(C=NNc2nnc(NN=Cc3cccc(OC)c3OC)c3ccccc23)c1OC	-3	1	-2	-1	1	-1	x	x
CC(=O)c1cc(-c2ccccc2)c(=O)n2c1CCC2	x	1	1	-1	x	0	x	x
CCCCNS(=O)(=O)/C=C/c1ccc(F)cc1CNC(=O)OC(C)(C)C	x	-2	-1	-2	x	-1	x	x
COc1ccc(OC)c(C(=O)CSc2nnc(SCc3cccc4ccccc34)s2)c1	x	-1	-1	-2	x	0	x	x
COc1ccc(CNC(=O)O[C@H]2CC[C@@]34CCCN3C(=O)CCC[C@H]4C2)cc1	x	-2	1	-1	x	x	x	x
CCN(C[C@H]1N[C@@](CC)(C(=O)OC)[C@H]2C(=O)N(Cc3ccccc3)C(=O)[C@@H]12)C(=O)Nc1ccc(C)cc1	14*	0	2	-1	2	1	33*	12*
CSc1nc(N)nc2c1ncn2CC(=O)N1CCN(c2ccccn2)CC1	2	-2	-3	-1	0	-1	x	x
COc1ccc(CNc2cccnc2Cl)cc1	x	1	11*	0	x	0	x	x
O=C(O)c1ccc(-c2nc(-c3ccc(Cl)cc3Cl)cs2)cc1	8.2*	0	9	0	2	1	113*	44*
CCOC(=O)c1[nH]c(C)c(CC(C)C)c1C	8.5*	x	x	x	3	x	40*	15*
O[C@H](COc1ccc(OC(F)(F)F)cc1)CN1CCC(C(O)(c2ccccc2)c2ccccc2)CC1	x	-3	-2	-2	x	-2	x	x
COCCOC(=O)C1=C(C)NC(=O)NC1c1ccc(OC(=O)c2ccco2)c(OC)c1 (stereo unspecified)	13*	-1	2	-1	1	0	33*	10*
Cc1cccc2nc(CSc3nc4ccc([N+](=O)[O-])cc4[nH]3)c(Br)n12	14*	5	1	0	0	0	37*	17*
SMILES	FXN GAA850 act	hcDAF-12 act	hgDAF12 agonist	ssDAF-12 act	DAX1 inh-1	DAX1 inh-2	GAA30 FXN cntr	FXN GAA850 conf
COc1ccc(CNc2nc3nc(C)cc(C)n3n2)cc1	2	0	2	-1	1	2	x	x
O=C(O)/C=C/C(=O)NCc1cn(-c2ccccc2)nc1-c1cccc(Br)c1	8.2*	-2	3	-1	0	0	30*	13*
CC(=O)N1N=C(c2ccc(NS(=O)(=O)c3ccccc3)cc2)CC1c1ccco1 (stereo unspecified)	-4	-1	1	-1	-2	-4	x	x
COc1ccccc1N1CCN(N=Cc2ccccc2Br)CC1	x	0	0	-1	x	-1	x	x
Nc1ccc(N2CCN(c3cccc(Cl)c3)CC2)cc1	2	0	0	-1	0	-1	x	x
N#C/C(=C/c1ccc(N2CCOCC2)o1)c1ccc(Cl)cc1	20*	-2	5	-1	-1	0	119*	47*
Cc1cccc(Cn2cc(COC(=O)N(C)Cc3ccccc3)nn2)c1	x	1	-3	-1	x	0	x	x
COc1cc(C(=O)O[C@H]2CC(C)=CC[C@@]3(C)CC[C@@](O)(C(C)C)[C@H]23)ccc1O	16*	-2	2	-2	3	0	29*	8.1*
CCn1c(SCC(=O)Nc2oc(-c3ccccc3)c(-c3ccccc3)c2C#N)nnc1-c1cc(OC)cc(OC)c1	13*	x	x	x	-1	x	12	1
COc1cc2ccccc2cc1C(=O)Nc1cccnc1	7	3	9	1	1	1	x	x
Nc1ccc(Nc2nc(-c3cc4ccccc4oc3=O)cs2)cc1	9.0*	-2	4	-2	-1	-1	74*	32*
Cc1cc(C)nc(N2CCC(C(=O)N(C)CCc3ccccc3)CC2)n1	x	-2	0	-1	x	-2	x	x
COc1ccc(C(=O)NC(=S)N2CCCc3ccccc32)cc1OC	-2	0	-4	-1	0	0	x	x
COc1ccc(C(=O)/C=C(\Nc2ccc(F)cc2)c2ccc(OC)cc2OC)c(OC)c1	x	0	-2	-2	x	0	x	x
CCOc1ccc(CCNC(=O)c2ccccn2)cc1OCC	x	-1	-1	-2	x	x	x	x
O=c1c(O)c(-c2ccccc2)oc2ccccc12	8.7*	-3	7	-1	4.9*	1	55*	18*
CCC(=O)NCCc1nc2cc(NC(=O)c3ccc(F)cc3)ccc2n1C	6	2	6	0	2	1	x	x
